# FLuc counter = qHTS profiling assay for firefly luciferase inhibitor/activator using purifed enzyme and Km concentrations of substrates (counterscreen for miR-21 project) | Luciferin 4-monooxygenase (Photinus pyralis), P08659 | purified FLuc, Km substrates, luminescence inhibition | Potency, µM (highest dose often 57.5 µM), for the others: at the top dose activity change, negative = inhibition, hits mostly inhibitors | actives 6.9% (n = 360,000);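 also: plate controls were vehicle for no effect and reference inhibitor for full effect; nearly all actives have a fitted effect of over 55% in size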
# Target sequence (P08659 whole entry, looked up): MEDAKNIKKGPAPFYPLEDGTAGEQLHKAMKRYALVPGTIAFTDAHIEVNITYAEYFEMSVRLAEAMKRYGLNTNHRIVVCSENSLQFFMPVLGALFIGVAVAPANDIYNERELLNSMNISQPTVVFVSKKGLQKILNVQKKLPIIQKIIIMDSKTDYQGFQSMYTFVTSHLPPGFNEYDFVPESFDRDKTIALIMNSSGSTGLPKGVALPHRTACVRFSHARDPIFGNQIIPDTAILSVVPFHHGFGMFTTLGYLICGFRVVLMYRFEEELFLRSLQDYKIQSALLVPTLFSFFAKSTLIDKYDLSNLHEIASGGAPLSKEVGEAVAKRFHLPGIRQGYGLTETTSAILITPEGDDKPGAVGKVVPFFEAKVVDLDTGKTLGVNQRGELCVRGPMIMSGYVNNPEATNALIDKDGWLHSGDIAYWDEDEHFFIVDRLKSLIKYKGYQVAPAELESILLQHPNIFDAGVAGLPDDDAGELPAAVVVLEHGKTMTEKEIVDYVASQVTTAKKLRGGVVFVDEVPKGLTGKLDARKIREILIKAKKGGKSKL
#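 Biochemical qHTS of compounds, final roughly 60 µM downward over six points, against 10 nM purified firefly luciferase using Km concentrations of substrates (10 uM D-luciferin, 10 uM ATP) in Tris acetate pH 7.5 buffer; luminescence output.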
# Rab9 promoter act = qHTS Assay for Rab9 Promoter Activators; Huh7 Rab9 promoter-luciferase reporter, luminescence, 24 h; actives 2.8% (n = 320,000); Potency, µM (series often up to 9.22 µM), for the others: at the highest dose activation, negative = inhibition, hits mostly activators; also: % of control where 0% means no effect; nearly all actives have a fitted effect of over 60% in size
#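 Using Huh7 cells stably transfected with Rab9 promoter–luciferase, compounds were incubated 24 h at 37 °C, 5% CO2; luciferase luminescence was read 10 min after reagent addition.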
# SMN2 splice up = qHTS Assay for Enhancers of SMN2 Splice Variant Expression. Potency, µM (highest dose often 46.1 µM), without a hit: at the highest dose activity change, positive = activation, usual class: activators. actives 2.8% (n = 210,000). HEK293 SMN2-luciferase splicing reporter, luminescence, 30-36 h; also: % of control where 0% means no effect; nearly all actives have a fitted effect of over 55% in size
#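 HEK293 cells carry an SMN2 minigene-luciferase reporter in which exon 7 inclusion puts luciferase in frame. Cells were seeded at 2000 cells/well, attached for 10-12 hours, then exposed to compounds for 30-36 hours at 37C before ONE-Glo luminescence.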
# ELG1 genotoxic = qHTS screen for small molecules that induce genotoxicity in human embryonic kidney (HEK293T) cells expressing luciferase-tagged ELG1 | HEK293T ELG1-luciferase reporter, luminescence, 16 h | Potency, µM (highest dose often 46 µM), inactives show top-dose activity change, positive = activation, most hits filed as activators | actives 1.3% (n = 330,000); also: % of control where 0% means no effect; nearly all actives have a fitted effect of over 60% in size
#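 16 hr compound incubation (37 °C, 5% CO2) of HEK293T cells carrying luciferase-tagged ELG1; luciferase then measured by ONE-Glo luminescence after 30 min at RT.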
# NPC1 promoter act = qHTS Assay for NPC1 Promoter Activators; Huh7 NPC1 promoter luciferase reporter, 24 h; Potency, µM (highest dose often 9.22 µM), inactives show top-dose activation, most hits filed as activators; actives 2.4% (n = 320,000); AID 485313, 2010; also: % of control where 0% means no effect; nearly all actives have a fitted effect of over 60% in size
#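 Cells: Huh7 expressing luciferase under the NPC1 promoter, 1500/well. Seeded 2 h, compound added, incubated 24 h at 37 °C. Luciferase reagent, 10 min ambient, then luminescence.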
# ELG1 DNA repair = qHTS screen for small molecules that inhibit ELG1-dependent DNA repair in human embryonic kidney (HEK293T) cells expressing luciferase-tagged ELG1 | actives 2.3% (n = 330,000) | HEK293T ELG1-luciferase reporter, luminescence, 16 h; DNA damage induced by 5-fluorouridine | Potency, µM (highest dose often 46.1 µM), for the others: at the top dose activity change, negative = inhibition, most hits filed as inhibitors; also: % is scaled to controls: 0 for no effect and ±100 for the full control effect; nearly all actives have a fitted effect of over 55% in size
#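 Reporter activity after DNA damage by 5-fluorouridine is monitored. Compound-treated cells incubate 16 hr at 37 °C, then ONE-Glo is added for 30 min before luminescence reading.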
# Numbers without * were called inactive; ? = inconclusive; nt = no result given; [ ] = remark or other dose. Only some compounds are listed: those with a hit (about 9.2% of all), similar ones and a draw of the others. Calls follow the shape of the dose curve; as a rule, active = well fitted curve in the direction sought with a large enough effect; inconclusive = small, poorly fitted or top-dose-only effect, or another doubt; inactive = no such curve, though single readings can be large; an effect the other way counts as inactive or inconclusive. Potency is read from the fitted curve at half-maximal effect.
SMILES,FLuc counter,Rab9 promoter act,SMN2 splice up,ELG1 genotoxic,NPC1 promoter act,ELG1 DNA repair
O=C1COc2ccc(C(=O)CSc3ccccc3C(=O)O)cc2N1,?,-7.0%,nt,-1.1%,4.7%,5.1%
Cc1cccc(Cc2nnc(CCC(=O)N(CC3CC3)CC3CCCO3)o2)c1 (stereo not drawn),21.3µM*,?,nt,?,?,?
O=C(Nc1ccc(F)cc1)Nc1ccccc1F,7.57µM*,1.41µM*,15.8µM*,?,2.51µM*,?
O=C(O)c1cc(NC(=O)c2cccc(N3C(=O)c4ccccc4C3=O)c2)cc(C(=O)O)c1,-12.7%,6.2%,nt,3.2%,-4.3%,9.7%
Cn1c(SCC(=O)Nc2ccc(N3CCOCC3)cc2)nnc1C1CC1,?,-4.3%,nt,-1.2%,-0.1%,18.4%
Cc1cccc(N2CCN(C(=O)Cc3ccc(-n4c(=O)[nH]c5ccsc5c4=O)cc3)CC2)c1C,-8.2%,-0.6%,-19.8%,-9.0%,-0.2%,18.4µM*
COC(=O)c1c(NC(=O)c2ccoc2C)sc2c1CCC2,0.6%,2.3%,-2.3%,11.0%,-2.3%,15.7%
Cc1cc(=O)oc2cc(OCC(=O)N3CCC(O)CC3)c(Cl)cc12,0.5%,-1.3%,nt,2.9%,-3.8%,2.9%
O=C1c2ccccc2C(=O)N1CCCc1cn(C[C@H]2CC[C@H](Cn3cc(CCCN4C(=O)c5ccccc5C4=O)nn3)O2)nn1,nt,nt,nt,-0.9%,nt,8.2µM*
COc1ccc2nc(N3CCN(C(=O)c4ccco4)CC3)sc2c1,26.9µM*,nt,nt,nt,nt,nt
Cc1nc(-c2cccc(NC(=O)Cc3ccccc3)c2)cs1,?,3.8%,2.9%,-1.0%,-1.8%,?
COC(=O)Cc1c(C)c2ccc(OC(=O)c3ccccc3)cc2oc1=O,15.1µM*,-0.1%,15.3%,0.2%,-3.0%,14.9%
CCN(CC)CCCNC(=O)Cc1csc2nc(-c3ccc(Cl)cc3)cn12,-12.7%,nt,nt,nt,nt,nt
COc1ccc(CCNC(=O)[C@@H](NC(=O)c2ccccc2F)C(C)C)cc1OC,-0.8%,-4.6%,-0.6%,-5.3%,-0.2%,-10.0%
O=C(NC1CCCC1)c1cc2c(ccc3ccccc32)o1,6.01µM*,1µM*,12.6µM*,4.61µM*,1.41µM*,?
Cc1cccc(C)c1OCc1cc(C(=O)N2CCCCCCC2)no1,?,22.7%,nt,3.6%,15.1%,?
COc1ccc(-c2nc(-c3ccccc3)c(-c3cc([N+](=O)[O-])ccc3C)[nH]2)cc1OC,5.4%,-2.3%,-18.8%,-4.6%,-3.7%,10.3µM*
Cc1cccc2sc(NC(=O)CCNS(=O)(=O)c3cccs3)nc12,-0.6%,5.1%,0.9%,-7.9%,-10.1%,?
O=c1c2c3c(sc2ncn1/N=C/c1ccccc1)CCCC3,10.7µM*,22.5%,20µM*,?,24.8%,?
COc1ccc(NC(=O)Cc2coc3cc(C)ccc23)cc1S(=O)(=O)N1CCOCC1,15.1µM*,19.7%,-5.3%,1.6%,13.1%,2.3%
O=C(CCCCCn1c(=S)[nH]c2cc3c(cc2c1=O)OCO3)N1CCN(Cc2ccccc2)CC1,-1.7%,-3.3%,-16.9%,-0.7%,-4.8%,-26.7%
CCCCc1nc2c(c3c1C[C@H](C)OC3)CN(S(=O)(=O)c1ccc(Cl)c3nonc13)CC2,nt,nt,-10.1%[9.22 µM],nt,nt,nt
COC(=O)c1ccccc1S(=O)(=O)N1CCc2nc(-c3ccccc3)c3c(c2C1)CO[C@@H](C)C3,nt,nt,-4.0%[9.22 µM],nt,nt,nt
O=C(NC1CCCC1)c1ccc2c(=O)n(Cc3ccccc3)c(SCc3ccccc3F)nc2c1,-5.0%,nt,nt,nt,nt,nt
CCOC(=O)Cc1csc(NC(=O)Nc2ccc(Cl)cc2)n1,6.01µM*,-7.0%,nt,-6.5%,-6.2%,18.3µM*
SMILES,FLuc counter,Rab9 promoter act,SMN2 splice up,ELG1 genotoxic,NPC1 promoter act,ELG1 DNA repair
O=C(Nc1cccnc1Cl)c1cc(-c2ccc(O)cc2)on1,?,24.6%,nt,?,-3.3%,-4.1%
COc1cccc(NC(=O)CN2C(=O)C3(SCC(=O)N3c3cc(C)cc(C)c3)c3ccccc32)c1 (stereo not drawn),-7.1%,nt,nt,nt,nt,nt
CCOC(=O)C1CCCN(c2ncnc3c2cnn3-c2ccc(Cl)cc2)C1 (stereo not drawn),12µM*,?,27.2%,6.5%,?,?
Cc1ccc(C(=O)CC(c2cccs2)S(=O)(=O)c2ccc(C)cc2)cc1 (stereo not drawn),1.35µM*,?,22.1%,?,27.8%,?
O=C(N/N=C/c1cn(-c2cccs2)nc1-c1ccccc1)c1ccccc1O,9.53µM*,-3.8%,nt,-1.9%,-2.1%,?
O=C(Nc1cccs1)Nc1ccc(Br)cc1F,12µM*,-0.5%,0.0%,0.6%,0.8%,?
CC(C)c1ccc2c(c1)C1Cc3ccccc3C1N2 (stereo not drawn),15.1µM*,8.5%,20.6%,?,16.4%,?
O=S(=O)(Nc1ccc2nc(-c3ccc(Br)o3)[nH]c2c1)c1ccccc1,15.1µM*,2.82µM*,9.4%,15.8%,2.82µM*,?
COc1cc(/C=C2/N=C(c3ccccc3F)OC2=O)cc(Cl)c1OS(C)(=O)=O,8.49µM*,-1.0%,19.0%,-0.6%,-4.5%,-0.8%
COCCCn1c(=NC(=O)c2ccncc2)c(C#N)cc2c(=O)n3cccc(C)c3nc21,-1.3%,-4.8%,?,-6.2%,-4.1%,-12.1%
Cc1c(OCc2nn[nH]n2)ccc2c3c(c(=O)oc12)CCCC3,21.3µM*,-9.6%,6.4%,-2.6%,-4.2%,-9.3%
CCC(C)(C)c1ccc(OCCCC[n+]2cccc(C)c2C)c(C(C)(C)CC)c1,1.3%,-30.0%,nt,-8.2%,-29.6%,2.59µM*
Cc1cc(Cl)cc2c1NC(=O)[C@]21[C@@H]2C(=O)N(Cc3ccccc3)C(=O)[C@@H]2[C@@H]2CCCN21,-2.2%,-1.7%,9.4%,-3.3%,-0.8%,?
CN(C)N1C(=O)CC(NNC(=O)c2ccncc2)C1=O (stereo not drawn),-0.1%,2.5%,-8.2%,0.1%,1.3%,-1.2%
Cn1c(=O)c2c(nc(SCC(=O)Nc3ccc(F)cc3)n2Cc2ccccc2F)n(C)c1=O,-5.6%,nt,4.2%,nt,nt,nt
